Reference: PubChem BioAssay (NCI)
The panel holds about 83,000 compounds, 20% with a hit somewhere; the sample as a whole holds those more often.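 For each line, cells grew in 96-well plates with the test compound present at a single concentration for 48 hours.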 Activity calls are given as the source filed them. The calls were made as follows: active = growth percent below 10; inactive = the rest.

Tests used:
Experiment in all cases: NCI-60 one-dose screen, 48 h (100 = growth as untreated, 0 = no growth, -100 = all killed)
Conditions in all cases: 10 µM unless noted
HCT-15 colon = test system: HCT-15 colon
HT29 colon = test system: HT29 colon
SNB-75 CNS = test system: SNB-75 CNS
SNB-19 CNS = test system: SNB-19 CNS
PC-3 prostate = test system: PC-3 prostate
SK-MEL-5 melanoma = test system: SK-MEL-5 melanoma
LOX IMVI melanoma = test system: LOX IMVI melanoma
SK-MEL-28 melanoma = test system: SK-MEL-28 melanoma
SK-MEL-2 melanoma = test system: SK-MEL-2 melanoma
EKVX NSCLC = test system: EKVX NSCLC
SN12C renal = test system: SN12C renal
UO-31 renal = test system: UO-31 renal
TK-10 renal = test system: TK-10 renal
ACHN renal = test system: ACHN renal
A498 renal = test system: A498 renal
CCRF-CEM leukemia = test system: CCRF-CEM leukemia
MOLT-4 leukemia = test system: MOLT-4 leukemia
CAKI-1 renal = test system: CAKI-1 renal
UACC-62 melanoma = test system: UACC-62 melanoma
U251 CNS = test system: U251 CNS

Measured: growth

COc1cc(/C=C2\C(=O)N(CC(O)COc3cc(O)c4c(=O)cc(-c5ccccc5)oc4c3)c3ccccc32)cc(OC)c1O (stereo not drawn)
inactive: HCT-15 colon 59.1% | HT29 colon 88.2% | SNB-75 CNS 81.1% | SNB-19 CNS 92.2% | PC-3 prostate 61.1% | SK-MEL-5 melanoma 50% | LOX IMVI melanoma 80.2% | SK-MEL-28 melanoma 92% | SK-MEL-2 melanoma 82.2% | EKVX NSCLC 78.8% | SN12C renal 84% | UO-31 renal 50.6% | TK-10 renal 137% | ACHN renal 80.4% | A498 renal 105% | CCRF-CEM leukemia 59.1% | MOLT-4 leukemia 63.8%

COc1ccc(-c2nc(SCC(=O)Nc3ccc(C(C)=O)cc3)[nH]c(=O)c2C#N)cc1
inactive: HCT-15 colon 103% | HT29 colon 101% | SNB-75 CNS 88.3% | SNB-19 CNS 96.5% | PC-3 prostate 88% | SK-MEL-5 melanoma 100% | LOX IMVI melanoma 96.2% | SK-MEL-28 melanoma 101% | SK-MEL-2 melanoma 104% | EKVX NSCLC 102% | SN12C renal 94.5% | UO-31 renal 105% | TK-10 renal 98.4% | ACHN renal 101% | CAKI-1 renal 96.2% | A498 renal 98.1% | CCRF-CEM leukemia 109% | MOLT-4 leukemia 103%

c1ccc(CN2C(c3ccccc3)=Nc3ccccc3C2c2c[nH]c3ccccc23)cc1 (stereo not drawn)
inactive: HCT-15 colon 35.6% | HT29 colon 15.1% | SNB-75 CNS 59.2% | SNB-19 CNS 49.1% | PC-3 prostate 29.8% | SK-MEL-5 melanoma 42.4% | LOX IMVI melanoma 15.4% | SK-MEL-2 melanoma 69% | EKVX NSCLC 37.3% | SN12C renal 36.4% | UO-31 renal 24.5% | TK-10 renal 45.8% | ACHN renal 51.4% | CAKI-1 renal 35.9% | A498 renal 63.6% | CCRF-CEM leukemia 32.4%
active: MOLT-4 leukemia 2.6%

CCC(c1ccc(OC)cc1)C(CC)c1ccc(O)c(CN2CCCCC2)c1 (stereo not drawn)
inactive: HCT-15 colon 33.6% | HT29 colon 24.7% | SNB-75 CNS 94.5% | SNB-19 CNS 90.6% | PC-3 prostate 54.3% | SK-MEL-5 melanoma 30.6% | LOX IMVI melanoma 75.9% | SK-MEL-28 melanoma 41.6% | SK-MEL-2 melanoma 79.7% | EKVX NSCLC 64.6% | SN12C renal 66% | UO-31 renal 39.6% | TK-10 renal 84.6% | ACHN renal 82.3% | CAKI-1 renal 61.6% | A498 renal 72.8% | CCRF-CEM leukemia 68.7% | MOLT-4 leukemia 62.7%

CCc1ccccc1NC(=O)c1sc2nc3c(cc2c1N)CCCC3
active: A498 renal 6.65%
inactive: HCT-15 colon 28.1% | HT29 colon 13.5% | SNB-75 CNS 12.3% | SNB-19 CNS 37.6% | PC-3 prostate 52.9% | SK-MEL-5 melanoma 34.8% | LOX IMVI melanoma 36.5% | SK-MEL-2 melanoma 31.8% | EKVX NSCLC 72.9% | SN12C renal 34.9% | UO-31 renal 48.9% | TK-10 renal 59.5% | ACHN renal 48.2% | CAKI-1 renal 45.6% | CCRF-CEM leukemia 18.3% | MOLT-4 leukemia 25.4%

CCOc1ccc(NC(=O)c2ccccc2-c2ccccc2C(=O)O)cc1
inactive: HCT-15 colon 106% | HT29 colon 107% | SNB-75 CNS 91.3% | SNB-19 CNS 98.8% | PC-3 prostate 101% | SK-MEL-5 melanoma 106% | UACC-62 melanoma 99.2% | SK-MEL-28 melanoma 109% | SK-MEL-2 melanoma 101% | EKVX NSCLC 101% | SN12C renal 100% | UO-31 renal 88.7% | TK-10 renal 110% | ACHN renal 107% | CAKI-1 renal 98.9% | A498 renal 93.3% | CCRF-CEM leukemia 99.5% | MOLT-4 leukemia 83.6%

O=S(=O)(NCCNc1cc(-c2cn(-c3ccccc3)nc2-c2cccc(O)c2)ccn1)c1ccc(Br)cc1
inactive: SNB-75 CNS 43.7% | SNB-19 CNS 41.3% | U251 CNS 22.5% | SK-MEL-2 melanoma 20.7% | EKVX NSCLC 34.9% | SN12C renal 34.4% | UO-31 renal 19.8% | TK-10 renal 46.1% | ACHN renal 23.7% | CAKI-1 renal 43.2% | A498 renal 53.7%
active: HCT-15 colon 5.6% | HT29 colon 4.7% | CCRF-CEM leukemia 9.77% | MOLT-4 leukemia 8.59%

CC1(C)c2ccccc2C(=O)C1(Br)Cc1ccccc1 (stereo not drawn)
inactive: HCT-15 colon 71.3% | HT29 colon 67.4% | SNB-75 CNS 78.8% | SNB-19 CNS 81.1% | PC-3 prostate 77.4% | UACC-62 melanoma 78.3% | LOX IMVI melanoma 78.7% | SK-MEL-28 melanoma 95.8% | SK-MEL-2 melanoma 103% | EKVX NSCLC 94.5% | SN12C renal 95.4% | UO-31 renal 56.6% | TK-10 renal 105% | ACHN renal 87.7% | CAKI-1 renal 50.5% | A498 renal 89.7% | CCRF-CEM leukemia 26.4% | MOLT-4 leukemia 16.4%
